Laboratory results reported in PubChem BioAssay (Tox21).
Several values for one entry are separate records, joined by “and”; a condition that tells them apart may be missing. Equal entries are not always repeated. Inconclusive results are not listed. Activity calls are given as the source filed them. Unless noted, the call rests on the fitted dose curve; in most records, active means well fitted curve in the direction sought with a large enough effect in the repeat runs; inconclusive means weak or mixed curves; inactive means no such curve, though single readings can be large; an effect the other way counts as inactive or inconclusive.

Assays:
[1] = qHTS assay to identify small molecule agonists of the constitutive androstane receptor (CAR) signaling pathway - cell viability counter screen (AID 1224836); further: nearly all actives have a fitted effect of over 45% in size
In short: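 Cells were seeded and incubated 4 hrs. Compounds were added across 15 concentrations together with PK11195 at 0.75 uM final. Plates were incubated 23 hrs at 37 C. CellTiter-Fluor was added and fluorescence measured.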

[2] = qHTS assay to identify small molecule antagonists of the constitutive androstane receptor (CAR) signaling pathway - cell viability counter screen (AID 1224837); further: nearly all actives have a fitted effect of over 45% in size
In short: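 Counter screen run in HepG2-CYP2B6-hCAR cells: 4 hr settle, compound titration (15 concentrations) with 50 nM CITCO, 23 hr at 37 C/5% CO2, CellTiter-Fluor fluorescence.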

[3] = biological target: Nuclear receptor subfamily 1 group I member 3 (Homo sapiens) (UniProt Q14994); assay: qHTS assay to identify small molecule antagonists of the constitutive androstane receptor (CAR) signaling pathway (AID 1224838);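 further: HepG2 cells stably expressing hCAR with CYP2B6 luciferase reporter stimulated by CITCO; nearly all actives have a fitted effect of over 40% in size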
In short: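 Cell line: HepG2 double-stable for hCAR and CYP2B6-2.2kb reporter. Agonist: CITCO, 50 nM final. Compounds: 15 concentrations, 24 h, 37 C. Detection: ONE-Glo luminescence.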

[4] = biological target: Nuclear receptor subfamily 1 group I member 3 (Homo sapiens) (UniProt Q14994); assay: qHTS assay to identify small molecule agonists of the constitutive androstane receptor (CAR) signaling pathway (AID 1224839); further: nearly all actives have a fitted effect of over 15% in size; further: potency means the concentration at half of the fitted maximal effect;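 on activation: HepG2 cells stably carrying human CAR and a CYP2B6 luciferase reporter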
In short: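 Cells were plated and incubated 4 hrs, then dosed with compounds at 15 concentrations. PK11195 was added to 0.75 uM final. After 24 hrs at 37 C, luciferase luminescence was measured.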

[5] = qHTS assay to identify small molecule antagonists of the estrogen related receptor signaling pathway with the pleiotropic PPARgamma coactivator (PGC) from Tox21 10K library - cell viability counter screen (AID 1224840; active means well fitted cell-killing curve with a large enough effect in the repeat runs, not every such curve was filed as active; further: nearly all actives have a fitted effect of over 40% in size)
In short: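 Following seeding of 2,000 PGC/ERR cells/well and 6 hours' incubation, test compounds were delivered in DMSO. The plates then sat 17.5 hours at 37 C before a fluorogenic live-cell protease reagent (CellTiter-Fluor) was read after 30 min.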

[6] = qHTS assay to identify small molecule antagonists of the estrogen related receptor signaling pathway with the pleiotropic PPARgamma coactivator (PGC) from Tox21 10K library (AID 1224841; call rule not given here; further: actives are mostly falling curves and most rising ones were filed inactive; nearly all actives have a fitted effect of over 50% in size; further: potency means the concentration at half of the fitted maximal effect)
In short: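 qHTS antagonist format: PGC/ERR cells, 2k/well, compound in DMSO by pin transfer after 6 h attachment, 18 h treatment at 37 C, One-Glo luminescence read at 30 min.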

[7] = qHTS assay to identify small molecule agonists of the estrogen related receptor signaling pathway with the pleiotropic PPARgamma coactivator (PGC) from Tox21 10K library (AID 1224842); further: nearly all actives have a fitted effect of over 15% in size
In short: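 PGC/ERR reporter cell line, 2,000 cells per well, incubated 6 h at 37 C before 23 nL compound in DMSO was added. After 18 h at 37 C, One-Glo luminescence read following 30 min at room temperature.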

[8] = biological target: Thyrotropin receptor (Homo sapiens) (UniProt P16473); assay: qHTS assay to identify small molecule agonists of the thyroid stimulating hormone receptor (TSHR) signaling pathway (AID 1224843; calls by dose curve; further: nearly all actives have a fitted effect of over 45% in size)
In short: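 Steps: seed 800 TSHR-HEK293 cells per well; add test compound and hold 30 min at ambient temperature; dispense cAMP-d2 then anti-cAMP cryptate; incubate 1 h at ambient; measure fluorescence intensity.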

[9] = qHTS assay to identify small molecule agonists of the hypoxia (HIF-1) signaling pathway - cell viability counter screen (AID 1224844; calls by dose curve; further: nearly all actives have a fitted effect of over 50% in size; further: potency means the concentration at half of the fitted maximal effect)
In short: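 Cells (HRE-bla ME-180, 2,000 per well) sat 5 hrs at 37C, got compound for 17 hrs, were read for CCF4-AM FRET, and were finally lysed with CellTiter-Glo for a 30 min room-temperature luminescence read.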

[10] = qHTS assay to identify small molecule agonists of the hypoxia (HIF-1) signaling pathway (AID 1224846; active means well fitted activation curve with a large enough effect in the signal ratio in the repeat runs, not every such curve was filed as active; the % refers to the signal ratio)
In short: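 A low-serum medium (0.5% dialyzed FBS) holding 2,000 HRE-bla ME-180 cells per well is preincubated for 5 hrs, dosed with compounds by pintool, and kept a further 17 hrs at 37C, 5% CO2 before CCF4-AM FRET detection of beta-lactamase.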

[11] = qHTS assay to identify small molecule agonists of H2AX - cell viability counter screen (AID 1224847; calls by dose curve; further: top concentration of the series differs between compounds; nearly all actives have a fitted effect of over 30% in size)
In short: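 Cytotoxicity counter screen in wild-type CHO-K1 cells: a 3 hr compound treatment at 37C across 15 concentrations, followed by CellTiter-Glo luminescence to gauge viable cells.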

[12] = qHTS assay to identify small molecule antagonists of the estrogen related receptor (ERR) signaling pathway from Tox21 library (AID 1224848); further: nearly all actives have a fitted effect of over 50% in size; further: potency means the concentration at half of the fitted maximal effect
In short: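 Luminescent reporter read-out (ONE-Glo) from NTP's ERR cell line after 18 h treatment at 37 C with DMSO-dissolved Tox21 compounds; cells pre-plated 6 h beforehand at 2,000 per well.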

[13] = qHTS assay to identify small molecule agonists of the estrogen related receptor (ERR) signaling pathway from Tox21 library (AID 1224849; calls by dose curve; further: nearly all actives have a fitted effect of over 15% in size); details: ERR reporter cell line, ONE-Glo luciferase, 18 h
In short: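 Screening used an NTP-provided ERR luciferase cell line. Compounds in DMSO were added 6 h after seeding and left 18 h at 37 C before a 30 min ONE-Glo step and luminescence reading.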

[14] = qHTS RealTime-Glo MT Cell Viability Assay in HepG2 cells - 24 hour (AID 1224867); further: nearly all actives have a fitted effect of over 50% in size
In short: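 HepG2 cells were seeded at 600 cells/well together with NanoLuc luciferase and a cell-permeant prosubstrate, preincubated 5 h at 37 C/5% CO2, then pin-dosed with compounds in DMSO. Nonlytic luminescence from viable cells was read at each time point.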

[15] = qHTS RealTime-Glo MT Cell Viability Assay in HEK293 cells - 32 hour (AID 1224868)
In short: (§1)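 HEK293 cells were seeded at 600 cells/well together with NanoLuc luciferase and cell-permeant prosubstrate, preincubated 5 h at 37 C/5% CO2, then given compound in DMSO by pintool. Luminescence from viable-cell prosubstrate reduction was read repeatedly over 40 h.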

[16] = A CellTox Green Cytotoxicity Assay to monitor cytotoxicity in HEK293 cells - 0 hour (AID 1224869); further: nearly all actives have a fitted effect of over 50% in size; further: potency means the concentration at half of the fitted maximal effect
In short: (§2)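 Fluorescence intensity, read at 0, 8, 16, 24, 32 and 40 h of compound treatment, reflected dye binding to DNA of dead HEK293 cells; compounds (23 nL, DMSO) were added 5 h after plating cells with reagent.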

[17] = qHTS RealTime-Glo MT Cell Viability Assay in HepG2 cells - 40 hour (AID 1224870); further: nearly all actives have a fitted effect of over 50% in size
In short: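 HepG2 cells (600/well) mixed with RealTime-Glo MT reagent, settled 5 h at 37 C/5% CO2 before compound addition. Nonlytic NanoLuc luminescence from viable-cell prosubstrate reduction read repeatedly during 40 h treatment at 37 C.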

[18] = A CellTox Green Cytotoxicity Assay to monitor cytotoxicity in HEK293 cells - 40 hour (AID 1224871); further: nearly all actives have a fitted effect of over 45% in size; further: potency means the concentration at half of the fitted maximal effect
In short: as §2

[19] = qHTS assay to identify small molecule agonists of H2AX (AID 1224845; active means well fitted activation curve with a large enough effect in the signal ratio in the repeat runs, not every such curve was filed as active; the % refers to the signal ratio)
In short: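 Wild-type CHO-K1 cells, plated overnight, exposed 3hr at 37C to 15 concentrations (0.76% DMSO final). Lysed, then HTRF anti-pH2AX (S139) cryptate and anti-H2AX-d2 antibodies, 24 hr room temperature; 665/620 nm emission read.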

[20] = qHTS RealTime-Glo MT Cell Viability Assay in HEK293 cells - 16 hour (AID 1224872)
In short: as §1
On the % scale 0 is the no-effect control and ±100 the full control effect.

Thyrotropin receptor (Homo sapiens), sequence (P16473 whole entry, looked up): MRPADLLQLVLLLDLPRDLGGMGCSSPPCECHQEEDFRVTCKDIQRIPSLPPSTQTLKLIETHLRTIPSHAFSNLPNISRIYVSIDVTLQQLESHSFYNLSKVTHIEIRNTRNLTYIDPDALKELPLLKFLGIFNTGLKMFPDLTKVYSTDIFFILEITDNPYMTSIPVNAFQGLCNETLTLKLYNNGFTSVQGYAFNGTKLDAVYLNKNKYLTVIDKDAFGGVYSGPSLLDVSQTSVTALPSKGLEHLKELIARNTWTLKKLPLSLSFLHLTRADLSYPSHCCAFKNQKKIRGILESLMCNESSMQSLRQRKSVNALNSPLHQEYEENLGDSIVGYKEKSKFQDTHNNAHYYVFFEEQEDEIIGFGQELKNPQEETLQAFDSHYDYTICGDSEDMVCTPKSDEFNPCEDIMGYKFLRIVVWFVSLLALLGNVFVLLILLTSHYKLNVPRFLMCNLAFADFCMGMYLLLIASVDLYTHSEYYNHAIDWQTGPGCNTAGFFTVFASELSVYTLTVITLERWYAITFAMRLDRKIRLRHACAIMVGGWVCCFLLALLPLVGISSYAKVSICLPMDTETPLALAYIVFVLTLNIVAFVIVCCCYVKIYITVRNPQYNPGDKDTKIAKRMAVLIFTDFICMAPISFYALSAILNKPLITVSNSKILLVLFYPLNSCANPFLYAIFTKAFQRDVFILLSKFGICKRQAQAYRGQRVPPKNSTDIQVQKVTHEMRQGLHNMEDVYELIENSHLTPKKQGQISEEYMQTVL
Nuclear receptor subfamily 1 group I member 3 (Homo sapiens), sequence (Q14994 whole entry, looked up): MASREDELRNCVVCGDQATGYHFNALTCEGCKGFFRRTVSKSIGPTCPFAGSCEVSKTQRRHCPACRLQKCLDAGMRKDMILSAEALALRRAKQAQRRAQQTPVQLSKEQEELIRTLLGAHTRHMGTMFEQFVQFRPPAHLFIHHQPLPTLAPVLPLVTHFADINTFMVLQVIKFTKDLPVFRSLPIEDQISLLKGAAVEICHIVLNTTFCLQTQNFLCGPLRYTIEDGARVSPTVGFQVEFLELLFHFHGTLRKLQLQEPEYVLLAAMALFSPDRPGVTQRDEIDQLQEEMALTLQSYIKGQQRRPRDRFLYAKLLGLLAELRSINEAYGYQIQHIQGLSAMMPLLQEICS

O=C1CCCCCCCCCCCCCCCO1
inactive: Potency [1] | Potency [2] | Potency [3] | Potency [4] | Potency [5] | Potency [6] | Potency [7] | Potency [8] | Potency [9] | Potency [10] | Potency [11] | Potency [12] | activity change, positive = activation ([13]; at 92.4 µM (top of the series)) -5.05% | Potency [14] | Potency [15] | Potency [17]
active: Potency [16] 24.5 µM | Potency [18] 24.5 µM

CC1(C)[C@@H](O)CC[C@]2(C)[C@H]3C(=O)C=C4[C@@H]5C[C@@](C)(C(=O)O)CC[C@]5(C)CC[C@@]4(C)[C@]3(C)CC[C@@H]12
inactive: Potency [1] | Potency [2] | Potency [3] | Potency [4] | Potency [5] | Potency [6] | Potency [8] | Potency [19] | Potency [12] | activity change, positive = activation ([13]; at 92.4 µM (top of the series)) 3.52% | Potency [15] | Potency [16] | Potency [17] | Potency [18]

Cc1cccc2cccnc12
inactive: Potency [1] | Potency [2] | Potency [3] | Potency [4] | Potency [5] | Potency [6] | Potency [7] | Potency [8] | Potency [9] | Potency [19] | Potency [10] | Potency [11] | Potency [12] | activity change, positive = activation ([13]; at 92.4 µM (top of the series)) 0.0767% | Potency [14] | Potency [15] | Potency [16] | Potency [17] | Potency [18] | Potency [20]

O=C(O)c1cccc(C(F)(F)F)c1
inactive: Potency [1] | Potency [2] | Potency [3] | Potency [4] | Potency [5] | Potency [6] | Potency [7] | Potency [8] | Potency [9] | Potency [19] | Potency [10] | Potency [11] | Potency [12] | activity change, positive = activation ([13]; at 92.4 µM (top of the series)) -2.71% | Potency [14] | Potency [15] | Potency [16] | Potency [17] | Potency [18] | Potency [20]

CCCCCCOC(=O)C(C)CC (centres undefined)
inactive: Potency [1] | Potency [2] | Potency [3] | Potency [4] | Potency [5] | Potency [6] | Potency [8] | Potency [9] | Potency [19] | Potency [10] | Potency [11] | Potency [12] | activity change, positive = activation ([13]; at 92.4 µM (top of the series)) 0.0288% | Potency [14] | Potency [15] | Potency [16] | Potency [17] | Potency [18] | Potency [20]

C=C(CC)C(=O)c1ccc(OCC(=O)O)c(Cl)c1Cl
active: Potency [4] 3.35 µM | Potency [6] 30.4 µM and 29.8 µM | Potency [9] 19.4 µM and 21.3 µM | Potency [12] 68.1 µM
inactive: Potency [1] | Potency [2] | Potency [3] | Potency [5] | Potency [7] | Potency [8] | Potency [19] | activity change, positive = activation ([13]; at 42.5 µM (top of the series)) -17.8% | activity change, positive = activation ([13]; at 92.4 µM (top of the series)) -55% | Potency [14] | Potency [15] | Potency [16] | Potency [17] | Potency [18]

CC/C=C\CCCCCO
inactive: Potency [1] | Potency [2] | Potency [3] | Potency [4] | Potency [5] | Potency [6] | Potency [8] | Potency [9] | Potency [19] | Potency [10] | Potency [11] | Potency [12] | activity change, positive = activation ([13]; at 92.4 µM (top of the series)) 4.13% | Potency [14] | Potency [15] | Potency [16] | Potency [17] | Potency [18] | Potency [20]

Cc1c(C)c([N+](=O)[O-])c(C(C)(C)C)c([N+](=O)[O-])c1C
active: Potency [4] 27.3 µM
inactive: Potency [1] | Potency [2] | Potency [3] | Potency [5] | Potency [6] | Potency [7] | Potency [9] | Potency [19] | Potency [10] | Potency [12] | activity change, positive = activation ([13]; at 92.4 µM (top of the series)) -6.21% | Potency [14] | Potency [15] | Potency [16] | Potency [18] | Potency [20]

CCO[Si](OCC)(OCC)OCC
inactive: Potency [1] | Potency [2] | Potency [3] | Potency [4] | Potency [5] | Potency [8] | Potency [9] | Potency [19] | Potency [10] | Potency [11] | Potency [14] | Potency [15] | Potency [16] | Potency [18]

CCCCCCCCCCOC(=O)c1ccccc1C(=O)OCCCCCCCC
inactive: Potency [1] | Potency [2] | Potency [3] | Potency [4] | Potency [5] | Potency [8] | Potency [9] | Potency [19] | Potency [10] | Potency [11] | Potency [14] | Potency [15] | Potency [16] | Potency [17] | Potency [18] | Potency [20]

c1cnccn1
inactive: Potency [1] | Potency [2] | Potency [3] | Potency [4] | Potency [5] | Potency [8] | Potency [9] | Potency [19] | Potency [10] | Potency [11] | Potency [14] | Potency [15] | Potency [16] | Potency [17] | Potency [18] | Potency [20]

Clc1sc(Cl)c(Cl)c1Cl
inactive: Potency [1] | Potency [2] | Potency [3] | Potency [4] | Potency [5] | Potency [6] | Potency [8] | Potency [9] | Potency [19] | Potency [10] | Potency [11] | Potency [12] | activity change, positive = activation ([13]; at 92.4 µM (top of the series)) 4.94% | Potency [14] | Potency [15] | Potency [16] | Potency [17] | Potency [18] | Potency [20]

O=[N+]([O-])c1ccc(F)c(Cl)c1
inactive: Potency [1] | Potency [2] | Potency [3] | Potency [4] | Potency [5] | Potency [8] | Potency [9] | Potency [19] | Potency [10] | Potency [11] | Potency [14] | Potency [15] | Potency [16] | Potency [18]
